Values joined by “and” are separate entries in the source; they are usually repeats but may differ in a detail not shown here. Identical values can stand only once. Results filed as inconclusive are left out. Active and inactive are the calls of the source. Unless noted, the call rests on the fitted dose curve; in most records, active means well fitted curve in the direction sought with a large enough effect in the repeat runs; inconclusive means weak or mixed curves; inactive means no such curve, though single readings can be large; an effect the other way counts as inactive or inconclusive.
Columns and labels:
[1] = qHTS assay to identify small molecule agonists of H2AX (AID 1224845; active means well fitted activation curve with a large enough effect in the signal ratio in the repeat runs, not every such curve was filed as active; the % refers to the signal ratio)
Procedure, shortened: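 Wild-type CHO-K1 cells plated overnight, then exposed 3 hr at 37C to compounds at 15 concentrations (0.76% DMSO). Lysed, then HTRF anti-pH2AX(S139)-cryptate/anti-H2AX-d2 detection after 24 hr at room temperature; emissions 665 and 620 nm.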

[2] = qHTS assay to identify small molecule agonists of the hypoxia (HIF-1) signaling pathway (AID 1224846; active means well fitted activation curve with a large enough effect in the signal ratio in the repeat runs, not every such curve was filed as active; the % refers to the signal ratio)
Procedure, shortened: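 A low-serum medium (0.5% dialyzed FBS) holding 2,000 HRE-bla ME-180 cells per well is preincubated for 5 hrs, dosed with compounds by pintool, and kept a further 17 hrs at 37C, 5% CO2 before CCF4-AM FRET detection of beta-lactamase.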

[3] = qHTS assay to identify small molecule agonists of H2AX - cell viability counter screen (AID 1224847; calls by dose curve; further: top concentration of the series differs between compounds; nearly all actives have a fitted effect of over 30% in size)
Procedure, shortened: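 Cells plated first: CHO-K1, 1000 per well in 10% FBS medium, incubated overnight at 37C. Then 15-point compound titration added (final DMSO 0.76%) for 3 hr. Finally CellTiter-Glo added and luminescence read.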

[4] = qHTS assay to identify small molecule antagonists of the estrogen related receptor (ERR) signaling pathway from Tox21 library (AID 1224848); further: nearly all actives have a fitted effect of over 50% in size; further: potency means the concentration at half of the fitted maximal effect
Procedure, shortened: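 Cells: ERR line, 2,000/well; 6 h preincubation 37 C/5% CO2. Cpd in DMSO via pin tool; 18 h, 37 C. ONE-Glo, 30 min RT, luminescence.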

[5] = qHTS assay to identify small molecule agonists of the estrogen related receptor (ERR) signaling pathway from Tox21 library (AID 1224849; calls by dose curve; further: nearly all actives have a fitted effect of over 15% in size); conditions: ERR reporter cell line, ONE-Glo luciferase, 18 h
Procedure, shortened: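 Screening used an NTP-provided ERR luciferase cell line. Compounds in DMSO were added 6 h after seeding and left 18 h at 37 C before a 30 min ONE-Glo step and luminescence reading.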

[6] = qHTS RealTime-Glo MT Cell Viability Assay in HepG2 cells - 24 hour (AID 1224867); further: nearly all actives have a fitted effect of over 50% in size
Procedure, shortened: (§1)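 HepG2 suspension premixed with RealTime-Glo reagents is plated at 600 cells per well and left 5 h at 37 C/5% CO2. Compounds in DMSO then go in, and bioluminescence reflecting viable cell number is recorded over 40 h.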

[7] = qHTS RealTime-Glo MT Cell Viability Assay in HEK293 cells - 32 hour (AID 1224868); further: top concentration of the series differs between compounds; nearly all actives have a fitted effect of over 50% in size
Procedure, shortened: (§2)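 Reads taken at 0, 8, 16, 24, 32 and 40 h from the same wells. HEK293 cells (600/well) carried RealTime-Glo reagents from seeding, with compound added after a 5 h settle at 37 C.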

[8] = A CellTox Green Cytotoxicity Assay to monitor cytotoxicity in HEK293 cells - 0 hour (AID 1224869); further: nearly all actives have a fitted effect of over 50% in size
Procedure, shortened: (§3)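 Fluorescence intensity, read at 0, 8, 16, 24, 32 and 40 h of compound treatment, reflected dye binding to DNA of dead HEK293 cells; compounds (23 nL, DMSO) were added 5 h after plating cells with reagent.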

[9] = qHTS RealTime-Glo MT Cell Viability Assay in HepG2 cells - 40 hour (AID 1224870); further: nearly all actives have a fitted effect of over 50% in size
Procedure, shortened: (§4)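 HepG2 cells mixed with RealTime-Glo MT reagents (NanoLuc plus cell-permeant prosubstrate) were seeded at 600 cells/well, incubated 5 h at 37 C/5% CO2, then pinned with compounds in DMSO; nonlytic luminescence tracked viability during 40 h treatment.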

[10] = A CellTox Green Cytotoxicity Assay to monitor cytotoxicity in HEK293 cells - 40 hour (AID 1224871); further: nearly all actives have a fitted effect of over 45% in size; further: potency means the concentration at half of the fitted maximal effect
Procedure, shortened: as §3

[11] = qHTS RealTime-Glo MT Cell Viability Assay in HEK293 cells - 16 hour (AID 1224872); further: nearly all actives have a fitted effect of over 50% in size; further: potency means the concentration at half of the fitted maximal effect
Procedure, shortened: as §2

[12] = qHTS RealTime-Glo MT Cell Viability Assay in HepG2 cells - 8 hour (AID 1224873); further: nearly all actives have a fitted effect of over 55% in size
Procedure, shortened: as §4

[13] = qHTS RealTime-Glo MT Cell Viability Assay in HEK293 cells - 40 hour (AID 1224874); conditions: RealTime-Glo luminescence; max response: stronger effect = lower value; further: nearly all actives have a fitted effect of over 50% in size; further: potency means the concentration at half of the fitted maximal effect
Procedure, shortened: (§5)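 Viable HEK293 cells reduce a cell-permeant prosubstrate; the product diffuses out and is consumed by NanoLuc in the medium to give light. Compounds went in after a 5 h incubation and plates were read over the treatment course.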

[14] = A CellTox Green Cytotoxicity Assay to monitor cytotoxicity in HEK293 cells - 24 hour (AID 1224875); further: nearly all actives have a fitted effect of over 45% in size
Procedure, shortened: as §3

[15] = A CellTox Green Cytotoxicity Assay to monitor cytotoxicity in HepG2 cells - 16 hour (AID 1224876); further: nearly all actives have a fitted effect of over 45% in size
Procedure, shortened: (§6)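 Using 1536-well format, dye-containing HepG2 suspension was seeded, allowed 5 h at 37 C/5% CO2, dosed by pintool with compounds, positive and negative controls, and imaged for fluorescence across 40 h.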

[16] = qHTS RealTime-Glo MT Cell Viability Assay in HepG2 cells - 32 hour (AID 1224877); further: nearly all actives have a fitted effect of over 55% in size
Procedure, shortened: as §1

[17] = A CellTox Green Cytotoxicity Assay to monitor cytotoxicity in HepG2 cells - 24 hour (AID 1224878); further: nearly all actives have a fitted effect of over 45% in size
Procedure, shortened: as §6

[18] = A CellTox Green Cytotoxicity Assay to monitor cytotoxicity in HepG2 cells - 40 hour (AID 1224879); further: nearly all actives have a fitted effect of over 40% in size
Procedure, shortened: as §6

[19] = qHTS RealTime-Glo MT Cell Viability Assay in HEK293 cells - 0 hour (AID 1224880)
Procedure, shortened: as §5

[20] = A CellTox Green Cytotoxicity Assay to monitor cytotoxicity in HEK293 cells - 32 hour (AID 1224881); further: nearly all actives have a fitted effect of over 40% in size
Procedure, shortened: as §3
On the % scale 0 is the no-effect control and ±100 the full control effect.

O=C(O)Cc1c[nH]c2ccccc12
inactive: Potency [1] | outcome [2] | Potency [3] | Potency [4] | activity change, positive = activation ([5]; at 92.4 µM (top of the series)) 5.71% and 6.87% | Potency [6] | Potency [7] | Potency [8] | Potency [9] | Potency [10] | Potency [11] | Potency [12] | max response [13] 12.4% and 16.9% | Potency [14] | Potency [15] | Potency [16] | Potency [17] | Potency [18] | Potency [19] | Potency [20]

COc1ccc2cc3[n+](cc2c1OC)CCc1cc2c(cc1-3)OCO2
inactive: Potency [1] | outcome [2] | Potency [3] | activity change, positive = activation ([5]; at 42.5 µM (top of the series)) -43.6% | activity change, positive = activation ([5]; at 92.4 µM (top of the series)) -64.1% | Potency [6] | Potency [8] | Potency [9] | Potency [12] | Potency [15] | Potency [16] | Potency [17] | Potency [18]
active: Potency [4] 976 nM and 3.35 µM | Potency [10] 22 µM and 19 µM | Potency [11] 4.4 µM | Potency [13] 4.4 µM and 9.52 µM

OB(O)O
inactive: Potency [1] | outcome [2] | Potency [3] | Potency [4] | activity change, positive = activation ([5]; at 92.4 µM (top of the series)) 4.58% and 4.55% | Potency [6] | Potency [7] | Potency [8] | Potency [9] | Potency [10] | Potency [11] | Potency [12] | max response [13] 1.85% and 3.92% | Potency [14] | Potency [15] | Potency [16] | Potency [17] | Potency [18] | Potency [19] | Potency [20]

O=[N+]([O-])c1ccccc1C(F)(F)F
inactive: Potency [1] | outcome [2] | Potency [3] | Potency [4] | activity change, positive = activation ([5]; at 92.4 µM (top of the series)) -5.97% and 7.68% | Potency [6] | Potency [8] | Potency [9] | Potency [10] | Potency [11] | Potency [12] | max response [13] 3.79% and 8.48% | Potency [14] | Potency [15] | Potency [16] | Potency [17] | Potency [18] | Potency [19] | Potency [20]

O=C1OC(=O)c2c(Cl)c(Cl)c(Cl)c(Cl)c21
inactive: Potency [1] | outcome [2] | Potency [3] | Potency [4] | activity change, positive = activation ([5]; at 92.4 µM (top of the series)) -24.8% | Potency [6] | Potency [7] | Potency [8] | Potency [9] | Potency [10] | Potency [11] | Potency [12] | max response [13] 1.44% | Potency [14] | Potency [15] | Potency [16] | Potency [17] | Potency [18] | Potency [20]

Cc1cc(C)cc(O)c1
inactive: Potency [1] | outcome [2] | Potency [3] | Potency [4] | activity change, positive = activation ([5]; at 92.4 µM (top of the series)) 8.03% and 0.796% | Potency [6] | Potency [8] | Potency [9] | Potency [10] | Potency [11] | Potency [12] | max response [13] 6.28% and 8.82% | Potency [14] | Potency [15] | Potency [16] | Potency [17] | Potency [18] | Potency [20]

COC(=O)/C=C\C(=O)OC
inactive: Potency [1] | outcome [2] | Potency [3] | Potency [4] | activity change, positive = activation ([5]; at 42.5 µM (top of the series)) 7.01% | activity change, positive = activation ([5]; at 92.4 µM (top of the series)) 2.62% | Potency [6] | Potency [7] | Potency [8] | Potency [9] | Potency [10] | Potency [11] | Potency [12] | max response [13] 12.2% and 10.6% | Potency [14] | Potency [15] | Potency [16] | Potency [17] | Potency [18] | Potency [20]

COC(=O)OC
inactive: Potency [1] | outcome [2] | Potency [3] | Potency [4] | activity change, positive = activation ([5]; at 92.4 µM (top of the series)) 8.59% and 5.73% | Potency [6] | Potency [7] | Potency [8] | Potency [9] | Potency [10] | Potency [11] | Potency [12] | max response [13] 8.45% and 1.69% | Potency [14] | Potency [15] | Potency [16] | Potency [17] | Potency [18] | Potency [19] | Potency [20]

O=[N+]([O-])c1cc(C(F)(F)F)ccc1Cl
inactive: Potency [1] | outcome [2] | Potency [3] | Potency [4] | activity change, positive = activation ([5]; at 92.4 µM (top of the series)) 3.85% | Potency [6] | Potency [7] | Potency [8] | Potency [9] | Potency [10] | Potency [11] | Potency [12] | max response [13] -1.22% and -0.472% | Potency [14] | Potency [15] | Potency [16] | Potency [17] | Potency [18] | Potency [20]

N#CCC(=O)O
inactive: Potency [1] | outcome [2] | Potency [3] | Potency [4] | activity change, positive = activation ([5]; at 92.4 µM (top of the series)) 4.35% and -0.59% | Potency [6] | Potency [8] | Potency [9] | Potency [10] | Potency [11] | Potency [12] | max response [13] -0.419% and 10.1% | Potency [14] | Potency [15] | Potency [16] | Potency [17] | Potency [18] | Potency [20]

CC(=O)Nc1ccc(CC(=O)O)cc1
inactive: Potency [1] | outcome [2] | Potency [3] | Potency [4] | activity change, positive = activation ([5]; at 42.5 µM (top of the series)) -1.58% | activity change, positive = activation ([5]; at 92.4 µM (top of the series)) 9.59% | Potency [6] | Potency [7] | Potency [8] | Potency [9] | Potency [10] | Potency [11] | Potency [12] | max response [13] -18.8% and 1.34% | Potency [15] | Potency [16] | Potency [17] | Potency [18] | Potency [19] | Potency [20]

Nc1cccc(C(F)(F)F)c1
inactive: Potency [1] | outcome [2] | Potency [3] | Potency [4] | activity change, positive = activation ([5]; at 92.4 µM (top of the series)) 2.57% and 2.05% | Potency [6] | Potency [7] | Potency [8] | Potency [9] | Potency [10] | Potency [11] | Potency [12] | max response [13] 3.13% and 0.276% | Potency [15] | Potency [16] | Potency [17] | Potency [18] | Potency [20]

Reference: PubChem BioAssay (Tox21)
